According to PubChem BioAssay AID1159580 (chemical genetic matrix, 2015):
In all, about 5,500 compounds went through this assay and about 2,000 (36%) were called active. Not shown: some 18% with an inconclusive outcome. Cut-off read from the data, not from the text of the source: active = normalized growth mostly below about 0.91 (no sharp cut-off); inconclusive = no clear call, values can overlap the other calls; inactive = mostly above about 0.92. Some of the results follow.

Assay: chemical genetic growth profiling, strain panel (AID 1159580);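 note: tested at 20 µM; growth read once vehicle control cultures reached saturation at 30 °C; 1 = growth at the plate median or of vehicle wells; lower values mean less growth of the strain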
Details: growth OD

Measured: normalized growth

CN1CCN(C(c2ccccc2)c2ccccc2)CC1
inactive: S. cerevisiae deletion strains, locus YJR075W, strain HOC1, hits give low values 1 | S. cerevisiae deletion strains, locus YKL009W, strain mrt4, hits give low values 0.963 | S. cerevisiae deletion strains, locus YKL068W, hits give low values 0.977 | S. cerevisiae deletion strains, locus YKL085W, strain MDH1 (second series), hits give low values 0.973 | S. cerevisiae deletion strains, locus YKL085W, strain MDH1, hits give low values 0.973 | S. cerevisiae deletion strains, locus YKL160W, strain elf1, hits give low values 0.965 | S. cerevisiae deletion strains, locus YKL190W, strain CNB1, hits give low values 0.974 | S. cerevisiae deletion strains, locus YKR001C, strain vps1, hits give low values 0.974 | S. cerevisiae deletion strains, locus YKR026C, strain gcn3, hits give low values 0.992 | S. cerevisiae deletion strains, locus YKR091W, strain srl3, hits give low values 0.98 | S. cerevisiae deletion strains, locus YLL001W, strain dnm1, hits give low values 0.996 | S. cerevisiae deletion strains, locus YLL026W, hits give low values 0.999 | S. cerevisiae deletion strains, locus YLL041C, strain sdh2, hits give low values 0.971 | S. cerevisiae deletion strains, locus YLR027C, strain aat2, hits give low values 0.985 | S. cerevisiae deletion strains, locus YLR039C, strain RIC1, hits give low values 1 | S. cerevisiae deletion strains, locus YLR058C, strain SHM2, hits give low values 0.999 | S. cerevisiae deletion strains, locus YLR102C, strain apc9, hits give low values 0.967 | S. cerevisiae deletion strains, locus YLR113W, strain HOG1, hits give low values 0.994 | S. cerevisiae deletion strains, locus YLR221C, strain rsa3, hits give low values 1.02 | S. cerevisiae deletion strains, locus YLR258W, strain gsy2, hits give low values 0.978 | S. cerevisiae deletion strains, locus YLR262C, strain YPT6 (second series), hits give low values 1 | S. cerevisiae deletion strains, locus YLR262C, strain YPT6, hits give low values 1.03 | S. cerevisiae deletion strains, locus YLR268W, strain sec22, hits give low values 0.965 | S. cerevisiae deletion strains, locus YLR320W, strain mms22, hits give low values 0.992 | S. cerevisiae deletion strains, locus YLR330W, strain CHS5, hits give low values 0.989 | S. cerevisiae deletion strains, locus YLR342W, strain FKS1 (second series), hits give low values 1.03 | S. cerevisiae deletion strains, locus YLR342W, strain FKS1, hits give low values 0.991 | S. cerevisiae deletion strains, locus YLR357W, strain rsc2, hits give low values 0.948 | S. cerevisiae deletion strains, locus YLR370C, strain arc18, hits give low values 0.989 | S. cerevisiae deletion strains, locus YLR371W, strain rom2, hits give low values 0.974 | S. cerevisiae deletion strains, locus YLR384C, strain iki3, hits give low values 0.965 | S. cerevisiae deletion strains, locus YLR418C, strain cdc73, hits give low values 0.934 | S. cerevisiae deletion strains, locus YML016C, strain PPZ1, hits give low values 1 | S. cerevisiae deletion strains, locus YML032C, strain rad52, hits give low values 0.959 | S. cerevisiae deletion strains, locus YML120C, strain ndi1, hits give low values 0.99 | S. cerevisiae deletion strains, locus YML124C, strain tub3, hits give low values 0.968 | S. cerevisiae deletion strains, locus YMR058W, strain fet3, hits give low values 1.01 | S. cerevisiae deletion strains, locus YMR078C, strain ctf18, hits give low values 0.973 | S. cerevisiae deletion strains, locus YMR125W, strain sto1, hits give low values 0.95 | S. cerevisiae deletion strains, locus YMR129W, hits give low values 0.996 | S. cerevisiae deletion strains, locus YMR205C, strain PFK2, hits give low values 0.963 | S. cerevisiae deletion strains, locus YMR223W, strain ubp8, hits give low values 0.991 | S. cerevisiae deletion strains, locus YMR231W, strain pep5, hits give low values 0.994 | S. cerevisiae deletion strains, locus YMR263W, strain SAP30, hits give low values 0.997 | S. cerevisiae deletion strains, locus YMR307W, strain GAS1, hits give low values 1.02 | S. cerevisiae deletion strains, locus YNL067W, strain RPL9B, hits give low values 0.996 | S. cerevisiae deletion strains, locus YNL071W, strain lat1, hits give low values 0.984 | S. cerevisiae deletion strains, locus YNL128W, strain TEP1, hits give low values 0.991 | S. cerevisiae deletion strains, locus YNL153C, strain GIM3, hits give low values 1 | S. cerevisiae deletion strains, locus YNL183C, strain NPR1, hits give low values 0.937 | S. cerevisiae deletion strains, locus YNL209W, strain ssb2, hits give low values 0.978 | S. cerevisiae deletion strains, locus YNL233W, strain BNI4, hits give low values 1 | S. cerevisiae deletion strains, locus YNL248C, strain rpa49, hits give low values 0.932 | S. cerevisiae deletion strains, locus YNL250W, strain rad50, hits give low values 0.987 | S. cerevisiae deletion strains, locus YNL271C, strain bni1, hits give low values 0.974 | S. cerevisiae deletion strains, locus YNL298W, strain CLA4, hits give low values 0.975 | S. cerevisiae deletion strains, locus YNL307C, strain MCK1, hits give low values 0.962 | S. cerevisiae deletion strains, locus YNL322C, strain KRE1 (second series), hits give low values 0.978 | S. cerevisiae deletion strains, locus YNL322C, strain KRE1, hits give low values 0.991 | S. cerevisiae deletion strains, locus YNR049C, strain mso1, hits give low values 0.99 | S. cerevisiae deletion strains, locus YNR052C, strain pop2, hits give low values 0.953 | S. cerevisiae deletion strains, locus YOL006C, strain TOP1, hits give low values 0.929 | S. cerevisiae deletion strains, locus YOL012C, strain htz1 1.39 | S. cerevisiae deletion strains, locus YOL147C, strain pex11, hits give low values 0.978 | S. cerevisiae deletion strains, locus YOR001W, strain rrp6, hits give low values 0.993 | S. cerevisiae deletion strains, locus YOR061W, strain CKA2, hits give low values 1 | S. cerevisiae deletion strains, locus YOR069W, strain VPS5, hits give low values 0.998 | S. cerevisiae deletion strains, locus YOR070C, strain gyp1, hits give low values 0.979 | S. cerevisiae deletion strains, locus YOR080W, strain dia2, hits give low values 0.986 | S. cerevisiae deletion strains, locus YOR083W, strain WHI5, hits give low values 0.948 | S. cerevisiae deletion strains, locus YOR106W, strain vam3, hits give low values 0.995 | S. cerevisiae deletion strains, locus YOR136W, strain idh2, hits give low values 0.971 | S. cerevisiae deletion strains, locus YOR144C, strain elg1, hits give low values 0.96 | S. cerevisiae deletion strains, locus YOR184W, strain ser1, hits give low values 0.994 | S. cerevisiae deletion strains, locus YOR231W, strain MKK1, hits give low values 0.987 | S. cerevisiae deletion strains, locus YOR265W, strain rbl2, hits give low values 0.98 | S. cerevisiae deletion strains, locus YOR270C, strain vph1, hits give low values 0.914 | S. cerevisiae deletion strains, locus YOR290C, strain snf2, hits give low values 0.974 | S. cerevisiae deletion strains, locus YOR316C, strain cot1, hits give low values 0.958 | S. cerevisiae deletion strains, locus YPL051W, strain arl3, hits give low values 0.979 | S. cerevisiae deletion strains, locus YPL055C, strain LGE1, hits give low values 0.975 | S. cerevisiae deletion strains, locus YPL078C, strain atp4, hits give low values 0.974 | S. cerevisiae deletion strains, locus YPL106C, strain sse1, hits give low values 0.949 | S. cerevisiae deletion strains, locus YPL240C, strain hsp82, hits give low values 1.01 | S. cerevisiae deletion strains, locus YPL241C, strain CIN2, hits give low values 0.994 | S. cerevisiae deletion strains, locus YPL256C, strain CLN2, hits give low values 0.995 | S. cerevisiae deletion strains, locus YPR119W, strain clb2, hits give low values 0.977 | S. cerevisiae deletion strains, locus YPR141C, strain kar3, hits give low values 0.954 | S. cerevisiae deletion strains, locus YPR163C, strain tif3, hits give low values 0.971 | S. cerevisiae deletion strains, locus YPR167C, strain met16, hits give low values 0.958 | S. cerevisiae deletion strains, strain wtn01, hits give low values 0.979 | S. cerevisiae strains, strain wild type, hits give low values 1.01
